Laboratory results: PubChem BioAssay AID1159580 (chemical genetic matrix, 2015)
About 2,000 (36%) of roughly 5,500 compounds were called active. Not shown: some 18% with an inconclusive outcome. Rule as the data show it: active = normalized growth mostly below about 0.91 (no sharp cut-off); inconclusive = no clear call, values can overlap the other calls; inactive = mostly above about 0.92. The list shows a part of the results.

Experiment: chemical genetic growth profiling, strain panel (AID 1159580);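 also: tested at 20 µM; growth read once vehicle control cultures reached saturation at 30 °C; 1 = growth at the plate median or of vehicle wells; lower values mean less growth of the strain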
Conditions: S. cerevisiae deletion strains, growth OD

Measured: normalized growth

Nc1cc(=O)[nH]c(N)n1
inactive: locus YAL040C, strain CLN3, active compounds read low 1.01 | locus YCL061C, strain MRC1 (second series), active compounds read low 0.991 | locus YDR150W, strain NUM1, active compounds read low 0.978 | locus YDR363W, strain ESC2, active compounds read low 0.953 | locus YER002W, strain NOP16, active compounds read low 1.01 | locus YMR307W, strain GAS1, active compounds read low 0.981 | locus YNL128W, strain TEP1, active compounds read low 0.984 | locus YNL175C, strain NOP13, active compounds read low 1.01 | locus YNL197C, strain WHI3, active compounds read low 0.987 | locus YNL224C, strain SQS1, active compounds read low 1.01 | locus YNL322C, strain KRE1, active compounds read low 1 | locus YOR083W, strain WHI5 (second series), active compounds read low 1.02 | locus YPL241C, strain CIN2, active compounds read low 1.01

CC(C)(C)c1ccc(C(=N)SC(C(=O)C(F)(F)F)c2ccccc2)cc1 (centres undefined)
active: locus YHR030C, strain SLT2, active compounds read low 0.471 | locus YPL256C, strain CLN2, active compounds read low 0.846
inactive: locus YAR019C, strain CDC15, active compounds read low 0.987 | locus YBL105C, strain PKC1, active compounds read low 0.994 | locus YBR135W, strain CKS1, active compounds read low 0.994 | locus YBR136W, strain MEC1, active compounds read low 0.985 | locus YBR160W, strain CDC28, active compounds read low 0.994 | locus YDL017W, strain CDC7, active compounds read low 0.998 | locus YDL028C, strain MPS1, active compounds read low 0.989 | locus YDL101C, strain DUN1, active compounds read low 0.992 | locus YDL108W, strain KIN28, active compounds read low 0.987 | locus YDL132W, strain cdc53, active compounds read low 0.989 | locus YDL214C, strain PRR2, active compounds read low 0.916 | locus YDR052C, strain DBF4, active compounds read low 0.993 | locus YDR054C, strain cdc34, active compounds read low 0.986 | locus YDR226W, strain ADK1, active compounds read low 0.993 | locus YDR477W, strain SNF1, active compounds read low 0.865 | locus YER123W, strain YCK3, active compounds read low 0.877 | locus YER133W, strain GLC7, active compounds read low 0.942 | locus YFL009W, strain cdc4, active compounds read low 0.991 | locus YFL029C, strain CAK1, active compounds read low 0.982 | locus YFR003C, strain YPI1, active compounds read low 0.986 | locus YFR019W, strain FAB1, active compounds read low 0.884 | locus YFR028C, strain CDC14, active compounds read low 0.985 | locus YGR040W, strain KSS1, active compounds read low 0.894 | locus YGR052W, strain FMP48, active compounds read low 0.96 | locus YGR092W, strain DBF2, active compounds read low 0.887 | locus YHR079C, strain IRE1, active compounds read low 0.804 | locus YHR082C, strain KSP1, active compounds read low 0.766 | locus YHR205W, strain SCH9, active compounds read low 0.778 | locus YIL147C, strain SLN1, active compounds read low 0.992 | locus YJL095W, strain BCK1, active compounds read low 0.868 | locus YJL128C, strain PBS2, active compounds read low 1.02 | locus YJL157C, strain FAR1, active compounds read low 0.966 | locus YJR016C, strain ILV3, active compounds read low 0.995 | locus YJR066W, strain TOR1 (second series), active compounds read low 0.931 | locus YJR066W, strain TOR1, active compounds read low 0.859 | locus YKL048C, strain ELM1, active compounds read low 0.96 | locus YKL067W, strain YNK1, active compounds read low 0.951 | locus YKL101W, strain HSL1, active compounds read low 0.875 | locus YKL193C, strain SDS22, active compounds read low 0.986 | locus YKL203C, strain TOR2, active compounds read low 0.98 | locus YLR113W, strain HOG1, active compounds read low 0.901 | locus YLR133W, strain CKI1, active compounds read low 0.887 | locus YLR403W, strain SFP1, active compounds read low 0.89 | locus YML070W, strain DAK1, active compounds read low 0.9 | locus YMR001C, strain CDC5, active compounds read low 0.983 | locus YMR205C, strain PFK2 (second series), active compounds read low 0.941 | locus YMR277W, strain FCP1, active compounds read low 0.993 | locus YNL006W, strain LST8, active compounds read low 0.997 | locus YNL020C, strain ARK1, active compounds read low 0.884 | locus YNL161W, strain CBK1, active compounds read low 0.993 | locus YNL183C, strain NPR1, active compounds read low 0.863 | locus YNL207W, strain RIO2, active compounds read low 0.99 | locus YNL222W, strain SSU72, active compounds read low 0.989 | locus YNL307C, strain MCK1 (second series), active compounds read low 0.794 | locus YOL078W, strain AVO1, active compounds read low 0.994 | locus YOL136C, strain PFK27, active compounds read low 0.901 | locus YOR061W, strain CKA2, active compounds read low 0.885 | locus YOR119C, strain RIO1, active compounds read low 0.979 | locus YOR231W, strain MKK1, active compounds read low 0.938 | locus YOR329C, strain SCD5, active compounds read low 0.988 | locus YPL031C, strain PHO85, active compounds read low 0.872 | locus YPL153C, strain RAD53, active compounds read low 0.909 | locus YPL204W, strain HRR25, active compounds read low 0.905 | locus YPL209C, strain IPL1, active compounds read low 0.99 | locus YPR025C, strain CCL1, active compounds read low 0.995 | locus YPR106W, strain ISR1, active compounds read low 0.988 | locus YPR111W, strain DBF20, active compounds read low 0.977 | strain NNK1, active compounds read low 0.982 | strain TSCII, active compounds read low 0.985
